# From PubChem BioAssay (NCI)
# The panel holds about 83,000 compounds, 20% with a hit somewhere; the sample as a whole holds those more often.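 Compound tested at a single concentration for 48 hours in 96-well plates; a percent growth value below 10 was scored as active.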 Unmarked numbers belong to inactive results. The source made the active and inactive calls.
# Experiments:
# Assay in all cases: NCI-60 one-dose screen, 48 h (100 = growth as untreated, 0 = no growth, -100 = all killed)
# SK-MEL-2 melanoma = conditions: 10 µM unless noted
# EKVX NSCLC = conditions: 10 µM unless noted
# SN12C renal = conditions: 10 µM unless noted
# UO-31 renal = conditions: 10 µM unless noted
# TK-10 renal = conditions: 10 µM unless noted
# ACHN renal = conditions: 10 µM unless noted
# CAKI-1 renal = conditions: 10 µM unless noted
# A498 renal = conditions: 10 µM
# HL-60(TB) leukemia = conditions: 10 µM unless noted
# CCRF-CEM leukemia = conditions: 10 µM unless noted
# MOLT-4 leukemia = conditions: 10 µM unless noted
# SR leukemia = conditions: 10 µM unless noted
# RPMI-8226 leukemia = conditions: 10 µM unless noted
# OVCAR-8 ovarian = conditions: 10 µM unless noted
# OVCAR-5 ovarian = conditions: 10 µM unless noted
# OVCAR-4 ovarian = conditions: 10 µM unless noted
# SK-OV-3 ovarian = conditions: 10 µM unless noted
# IGROV1 ovarian = conditions: 10 µM unless noted
# OVCAR-3 ovarian = conditions: 10 µM unless noted
# HS 578T breast = conditions: 10 µM unless noted
Structure (SMILES),growth (SK-MEL-2 melanoma),growth (EKVX NSCLC),growth (SN12C renal),growth (UO-31 renal),growth (TK-10 renal),growth (ACHN renal),growth (CAKI-1 renal),growth (A498 renal),growth (HL-60(TB) leukemia),growth (CCRF-CEM leukemia),growth (MOLT-4 leukemia),growth (SR leukemia),growth (RPMI-8226 leukemia),growth (OVCAR-8 ovarian),growth (OVCAR-5 ovarian),growth (OVCAR-4 ovarian),growth (SK-OV-3 ovarian),growth (IGROV1 ovarian),growth (OVCAR-3 ovarian),growth (HS 578T breast)
COc1ccc(Nc2ccnc3cc(Cl)ccc23)cc1CN(CCCl)CCCl,-46.7% (active),-15.3% (active),2.25% (active),-42.2% (active),-37.5% (active),-33.7% (active),-63.9% (active),-47.5% (active),-22.3% (active),-6.67% (active),-12.1% (active),-0.721% (active),-25.8% (active),-39.3% (active),-26.1% (active),-15.3% (active),8.86% (active),-36% (active),-49.3% (active),-27.6% (active)
Cc1ccc(N2COOC3(OOC2)C2CC4CC(C2)CC3C4)cc1,104%,93%,106%,20.7%,98.7%,97.7%,53.7%,88.4%,66.6%,107%,79.3%,46.4%,102%,99%,101%,101%,101%,45.2%,102%,109%
c1cc2c(c3c1CCNC3)OCO2,101%,95.6%,100%,90.2%,101%,111%,91.1%,118%,101%,124%,100%,93%,109%,107%,108%,110%,92.6%,99.9%,118%,112%
Nc1ccc2c(c1)Cc1cc(Br)ccc1-2,112%,64.2%,85.3%,49%,123%,106%,98.1%,76.4%,47.8%,50%,71%,84.6%,79.8%,107%,110%,99.9%,101%,104%,114%,111%
CCn1c2ccccc2c2cc(C(=O)c3ccc(C)c4ccccc34)ccc21,24%,32%,22.7%,30.5%,38%,23.9%,28.8%,7.13% (active),8.9% (active),18.2%,7.66% (active),2.83% (active),12.2%,22.8%,28.6%,48.5%,25.4%,21.4%,7.68% (active),30.1%
C[S+]1C=Cc2ccccc2C1c1ccc(Cl)cc1 (stereo not given),92.7%,90.6%,96%,75.6%,101%,99.3%,72.7%,96%,91.3%,73.7%,85.7%,93.4%,40.8%,95.2%,118%,66.5%,116%,-85.2% (active),89.8%,77.7%
N#C[Se]Cc1cc(-c2ccccc2)n(-c2ccc(S(N)(=O)=O)cc2)n1,-35.9% (active),-1.91% (active),6.49% (active),-25.6% (active),-29.7% (active),1.16% (active),0.316% (active),-61.4% (active),-44.5% (active),-16.4% (active),-28.4% (active),-32.5% (active),-33.5% (active),6.01% (active),-42.6% (active),2.52% (active),-42.6% (active),-35.6% (active),-80.6% (active),-17.6% (active)
Cc1cc(C)cc(Nc2nc3c(s2)CC[C@@]2(C)C3=CC[C@@H]3[C@@H]2CC[C@]2(C)C(=O)CC[C@@H]32)c1,54.9%,89.4%,54.2%,59.4%,77.6%,63.4%,47.4%,78%,57.6%,3.37% (active),10.3%,12.5%,4.21% (active),50.4%,93.3%,70%,79.8%,85.2%,23.8%,58.3%
